In PubChem BioAssay AID687036 (The Scripps Research Institute Molecular Screening Center, 2013):
Out of some 3,300 compounds screened, about 1,400 (42%) were called active.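 The calls were made as follows: active = mean inhibition across replicates above the hit cutoff derived for the earlier primary screen (cut at about 22% in these data); inactive = the rest.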 So high a share suggests a set chosen from earlier hits. The list is a sample of the results.

These compounds were tested against Protein arginine N-methyltransferase 1 (Homo sapiens) (UniProt Q99873) (assay: human PRMT1 activity-probe blockers, retest – biochemical, fluorescence polarization, triplicate, confirmation (AID 687036)). Conditions: recombinant His-PRMT1, activity-based probe fluorescence polarization; at 2.79 µM; active compounds read high.
Protein arginine N-methyltransferase 1 (Homo sapiens), sequence (Q99873 whole entry, looked up): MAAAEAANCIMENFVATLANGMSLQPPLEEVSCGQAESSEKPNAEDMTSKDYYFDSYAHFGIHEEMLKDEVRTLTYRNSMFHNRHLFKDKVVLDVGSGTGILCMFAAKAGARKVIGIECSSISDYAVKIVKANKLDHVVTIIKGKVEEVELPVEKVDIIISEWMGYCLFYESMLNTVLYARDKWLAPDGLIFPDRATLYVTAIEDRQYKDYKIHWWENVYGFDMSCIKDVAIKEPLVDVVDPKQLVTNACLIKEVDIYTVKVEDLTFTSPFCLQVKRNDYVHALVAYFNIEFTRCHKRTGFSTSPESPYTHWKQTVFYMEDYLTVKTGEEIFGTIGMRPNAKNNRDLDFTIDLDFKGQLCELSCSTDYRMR

inhibition, active:
COc1ccccc1NC(=O)/C=C/C(N)=O 55.8%, O=S(=O)(O)c1cc2onnc2c2ccccc12 53.5%, CCCCOC(=O)CNc1nnc(SCC(=O)OCC)[nH]c1=O 72.3%, O=C(Oc1ccccc1C(=S)N1CCCCC1)c1cc([N+](=O)[O-])cc([N+](=O)[O-])c1 25.5%, CCOC(=O)Cc1csc(NC(=O)CSc2nc(C)cc(=O)[nH]2)n1 61.6%, OCCN1CCN(C(=S)c2ccc(-c3ccccc3)cc2)CC1 61.8%, Oc1ccc2ccc3cccc[n+]3c2c1 155%, CCN1/C(=C/C(=S)Nc2ccccc2)Sc2ccccc21 24.8%, Cc1cccc(C)c1NC(=O)C(Cl)C(=O)c1ccccc1 (stereo not given) 30%, CCOc1cccc(/C=N/N2C(=O)CSC2=S)c1O 83.2%, C=CS(=O)c1sc(Cl)c(N2CCOCC2)c1[N+](=O)[O-] (stereo not given) 87.1%, Cc1ccnc(-n2sc3ccccc3c2=O)n1 89.8%, Cc1ccc(/C=C/C(=O)Nc2ccc([N+](=O)[O-])c(NC(=O)/C=C/c3ccc(C)o3)c2)o1 60.6%, CCN(CC)S(=O)(=O)c1cccc(-c2n[nH]c(=S)n2/N=C/c2ccc(C(=O)OC)cc2)c1 65.6%, CCOC(=O)C(Sc1ncc(C#N)c(N)n1)C(C)C (stereo not given) 37%, O=C(CCN1CCc2ccccc2C(O)(c2ccccc2)C1)c1ccc2c(c1)OCCO2 (stereo not given) 38%, Clc1ccccc1CSc1nnc(-c2ccco2)c(-c2ccco2)n1 65.4%, N#CC1=C(N)Oc2[nH]c(=S)[nH]c(=O)c2C12C(=O)Nc1ccccc12 (stereo not given) 66.4%, O=C(O)c1ccccc1CSc1nc2ccccc2s1 33.2%, Cc1nc2ccc(S(=O)(=O)NCC(=O)O)cc2s1 22.9%, CCOC(=O)N1C(=O)C[C@](Sc2ccc(C)cc2)(C(=O)OC)[C@H]1c1ccccc1 60.5%, N#Cc1c(N2CCCCC2)nc(N)c2c(N)nc(SCC(=O)O)cc12 56.5%, N#CC1=C(N)Oc2c(sc3ccccc23)C1c1ccco1 (stereo not given) 28.5%, COc1cccc2c1C(=O)c1c(O)c3c(c(O)c1C2=O)CC(O)(C(C)=NNC(=O)c1ccc(Cl)c(Cl)c1)CC3OC1CC(N)C(O)C(C)O1 (stereo not given) 159%, Cc1cccc(NC(=O)CSC(N)=O)c1C 96.6%, Cc1cc(C)c(/C=C2\C(=O)Nc3ccccc32)[nH]1 77.3%, O=C(NC1=CC(=O)c2ccccc2C1=O)c1ccccc1 42.6%, O=C(Nc1nc(-c2ccco2)c(-c2ccco2)s1)c1ccco1 30.4%, CC(=O)N1CC(C)c2scc(C)[n+]2-c2ccccc21 (stereo not given) 50.9%, Brc1ccccc1C1Nc2cccc3cccc(c23)N1 29.4%, CCOC(=O)N1CCN(C(c2cccnc2)c2ccc3cccnc3c2O)CC1 (stereo not given) 82.2%, COc1cccc(NC(=O)CSc2nccn(-c3ccc4c(c3)OCCO4)c2=O)c1 26.1%, COc1ccc(NC(=O)CSc2nc(SC)ns2)c(OC)c1 30.5%, Cc1ccc(NC(=O)Cn2sc3ccccc3c2=O)cc1 82.3%, COc1ccc(N2C(=O)CC(Sc3n[nH]c(-c4ccc(C)cc4)n3)C2=O)cc1 (stereo not given) 59%, O=C1CC(Sc2ncn[nH]2)C(=O)N1c1ccccc1 (stereo not given) 68.5%, CCN(CC)CCCC(C)n1c2nc(=O)[nH]c(=O)c-2nc2cc(Cl)ccc21 (stereo not given) 153%, COc1ccc(N=C2C=CC(=O)O2)cc1 83.2%

inhibition, inactive:
S=c1ccc2ccccc2[nH]1 10.8%, S=c1[nH]nc(-c2ccccc2)n1/N=C/c1c[nH]c2ccccc12 12.4%, Cc1ccc(-c2ccc(/C=C(\C#N)C(N)=S)o2)c([N+](=O)[O-])c1 3.06%, S=c1[nH]nc2c3c4c(sc3ncn12)CCCC4 17.1%, O=C(O)/C=C/C(=O)NNc1ccc([N+](=O)[O-])cc1 12.7%, FC(F)(F)c1nc2ccccc2nc1N/N=C/c1ccc(Cl)cc1 -0.64%, COc1cc(C(=S)NCc2ccccc2)cc(Br)c1O 19.8%, Cc1sc(NC(=O)c2ccc3ncsc3c2)c(C(N)=O)c1C 3.89%, CN(C)c1ccc(Nc2c3c4c(cccc4n(C)c2=O)C(=O)c2ccccc2-3)cc1 1.6%, COc1ccc(N/N=C2/CCCCC2=O)cc1 0.52%, CN(C)C(=O)N=NC(=O)N(C)C 15.4%, O=C(c1ccc[nH]c1=S)N1CCN(S(=O)(=O)c2ccc(Br)cc2Cl)CC1 11.5%, COc1cc(C(=S)NC2CCCCC2)ccc1O 5.36%, CC(=NNC(=S)N1CCCCCC1)c1ccccn1 5.21%, Cc1cc2c(c(=O)n1Cc1ccco1)C(c1ccccc1)C(C#N)=C(N)O2 (stereo not given) 6.2%, COCCNC(=S)Nc1cc(S(=O)(=O)N2CCOCC2)ccc1N1CCCCC1 4.34%, NC(=O)c1c(Nc2nc3c(F)cccc3s2)sc2c1CCCC2 -3.26%, Cc1c(NC(=O)/C=C/C(=O)O)cccc1[N+](=O)[O-] 4.54%, COc1ccnc(NC(=S)N2CCN(c3ncc(C(F)(F)F)cc3Cl)CC2)c1 4.89%, COc1cccc(NC(=O)COC(=O)/C=C/c2ccco2)c1 10.2%, Cc1cc2nc(-c3ccco3)c(Cc3cccc(F)c3)n2c(C)c1Br 20.8%, CN(CCOc1ccccc1)C(=O)c1cc(-c2ccco2)nc2ccccc12 10.7%, CC(=O)NC1=NC(=O)CS1 15.3%, COc1ccc(N2C(=O)/C(=C\c3ccco3)N=C2SCC(N)=O)cc1Cl 5.26%, COc1ccc(Nc2nc(-c3cccnc3)nc3ccccc23)cn1 11.2%, S=c1[nH]nc(-c2ccco2)n1/N=C/c1ccc(Br)s1 13.1%, Cc1ccc(-c2nn(-c3ccccc3)cc2/C=C2\SC(=S)N(CCCCCC(=O)O)C2=O)o1 18.1%, O=C(NC(Cc1c[nH]c2ccccc12)C(=O)O)/C(=C/c1ccco1)NC(=O)c1ccccc1 (stereo not given) 9.09%, COc1ccc(N2C(=O)CC(N3CCC(C(N)=O)CC3)C2=O)cc1 (stereo not given) 9.59%, Cc1cc(C(=O)NN=C/C=C/c2ccco2)n[nH]1 0.98%, Cc1ccccc1CN1C[C@@H]2C[C@@H](c3cn(C)nc3-c3ccccc3)N3CCC[C@@]23C1=O 5.9%, COc1ccc(CCN2C(=O)CC(N3CCC(C(N)=O)CC3)C2=O)cc1OC (stereo not given) 12.1%, COc1ccccc1-n1c(-c2cc(-c3ccco3)[nH]n2)n[nH]c1=S 2.25%, COc1ccc(C(=O)COC(=O)COc2ccc(C)c(C)c2)cc1 3.72%, Cc1cc(=O)[nH]c(=S)[nH]1 -4.44%, CN(C)C(=S)N=c1ssc(=S)n1Cc1ccco1 15.6%, O=C(Cc1ccc(-c2ccccc2)cc1)NC(c1ccccc1)c1ccccc1 3.32%, CC(NC(=O)CSc1nc2c(cc1C#N)CN(C)CC2)c1ccccc1 (stereo not given) 6.37%, NS(=O)(=O)c1ccc(NC(=O)COC(=O)c2c3c(nc4ccccc24)/C(=C\c2ccc4c(c2)OCO4)CCC3)cc1 0.89%, CC(=O)Nc1cc(-c2ccccc2N(C)C)cn2c(-c3ccc(F)c(Cl)c3)cnc12 1.55%, COc1ccccc1-n1c(SCC(=O)Nc2ccc(Cl)cc2)nc(O)c(Cc2ccccc2)c1=O 18.7%, COc1ccccc1C(=O)NN1C(=O)C2C3C=CC(O3)C2C1=O (stereo not given) 8.23%, O=S(=O)(c1ccc(Sc2nnc3ccccn23)nc1)N1CCOCC1 -3.1%, CC(=O)N1C(=O)/C(=C2\SC(=S)N(NC(=O)c3ccc(O)cc3)C2=O)c2ccccc21 1.92%, COc1cc(C2CC(=O)N3CN(Cc4ccccc4)CSC3=C2C#N)ccc1OCc1ccccc1 (stereo not given) 12.4%, Cc1cccc(NC(=O)c2sc3nc(N4CCOCC4)c4c(c3c2N)CCCC4)c1 10.1%, CCC(c1nnnn1Cc1ccco1)N(Cc1cc2cc(OC)ccc2[nH]c1=O)C1CCCCC1 (stereo not given) 18%, Cc1cc(C)c(S(=O)(=O)NN=C2c3ccccc3[C@H]3Cc4csc[n+]4[C@@H]23)c(C)c1 13.2%, NC(=O)C1(N2CCCCC2)CCN(C2CC(=O)N(Cc3ccc(N4CCCC4=O)cc3)C2=O)CC1 (stereo not given) 2.57%, Fc1ccc(COc2cccc(-c3n[nH]c(=S)o3)c2)cc1 14.3%, O=C(O)c1ccc(/C=C2\SC(=S)N(NC(=O)c3ccc(Br)cc3)C2=O)cc1 2.94%, Cc1sc2nc(SCC(=O)c3ccc(O)c(O)c3)n(Cc3ccco3)c(=O)c2c1C 2.72%, Cc1cccc(CS(=O)(=O)c2ncc(Cl)c(C(=O)Nc3ccc(F)cc3)n2)c1 18.9%, O=C(O)CCn1c(O)c(C=C2N=c3ccccc3=N2)sc1=S -5.43%, CC(=O)Nc1ccc(C(=O)Nc2nc(-c3cc(C)n(Cc4ccccc4)c3C)cs2)cc1 5.86%, Cc1ccc(Cc2cnc(N)s2)o1 -3.79%, CC(=O)N1CCN(C(=O)c2cc(-c3ccc(C)o3)nc3ccccc23)CC1 13%
